Measured values from PubChem BioAssay AID720697 (Broad Institute, 2013).
Measured potencies and affinities stand elsewhere. Records with an inconclusive call do not appear. Active and inactive are the calls of the source.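 The calls were made as follows: active = signal loss with fitted half-maximal concentration at or below twice the top valid tested dose in every test run; inconclusive = runs disagree, flat 30 to 70% signal loss, or poor fit; inactive = all runs flat, opposite direction, or potency beyond limit.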

Assay: HEK293T cytotoxicity, dose response, cytotoxicity control for miR-122 modulator project, cell-based, inhibitor set, cherry-pick, set 2 (AID 720697)
Details: HEK293T viability, CellTiter-Glo luminescence, 48 h; series mostly up to 26 µM

| Compound | outcome |
| --- | --- |
| CNC[C@@H]1Oc2cc(C#Cc3cccc(OC)c3)ccc2S(=O)(=O)N([C@@H](C)CO)C[C@@H]1C | inactive |
| Nc1ccc(Oc2ccc(Br)cc2)cc1 | inactive |
| Cc1ccc(NCC(=O)c2ccccc2)cc1Cl | inactive |
